Reference: PubChem BioAssay (NCATS)
Records with an inconclusive call do not appear. Where a call stands in place of a potency, no number is given. The source made the active and inactive calls. Unless noted, the call rests on the fitted dose curve; in most records, active means well fitted curve in the direction sought with a large enough effect; inconclusive means small, poorly fitted or top-dose-only effect, or another doubt; inactive means no such curve, though single readings can be large; an effect the other way counts as inactive or inconclusive. *1 amine or outer side, *2 acyl side, *3 side chain or, on linkers, in order; H or OH if unused. Where a SMILES comes first, the peptide text is derived from it. Bridges are numbered along the chain shown (N, C = ends). Roman numbers before positions name the chains, in order. [ ]: non-standard residue; d: D form. ξ: configuration not given here. Actinocin(9to1) = Cc1c2oc3c(C)ccc(C(=O)[*:1])c3nc-2c(C(=O)[*:2])c(N)c1=O; ξNMeV = CNC(C(=O)O)C(C)C; ξV = CC(C)C(N)C(=O)O; Sar = CNCC(=O)O

Legend:
[1] = target: Luciferin 4-monooxygenase (Photinus pyralis) (UniProt P08659); assay: Biochemical firefly luciferase enzyme assay for NPC (AID 624030);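 further: purified P. pyralis luciferase at 10 nM with luciferin and ATP substrate; series mostly up to about 59 µM; nearly all actives have a fitted effect of over 70% in size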
Chain of Luciferin 4-monooxygenase (Photinus pyralis) (P08659 whole entry, looked up): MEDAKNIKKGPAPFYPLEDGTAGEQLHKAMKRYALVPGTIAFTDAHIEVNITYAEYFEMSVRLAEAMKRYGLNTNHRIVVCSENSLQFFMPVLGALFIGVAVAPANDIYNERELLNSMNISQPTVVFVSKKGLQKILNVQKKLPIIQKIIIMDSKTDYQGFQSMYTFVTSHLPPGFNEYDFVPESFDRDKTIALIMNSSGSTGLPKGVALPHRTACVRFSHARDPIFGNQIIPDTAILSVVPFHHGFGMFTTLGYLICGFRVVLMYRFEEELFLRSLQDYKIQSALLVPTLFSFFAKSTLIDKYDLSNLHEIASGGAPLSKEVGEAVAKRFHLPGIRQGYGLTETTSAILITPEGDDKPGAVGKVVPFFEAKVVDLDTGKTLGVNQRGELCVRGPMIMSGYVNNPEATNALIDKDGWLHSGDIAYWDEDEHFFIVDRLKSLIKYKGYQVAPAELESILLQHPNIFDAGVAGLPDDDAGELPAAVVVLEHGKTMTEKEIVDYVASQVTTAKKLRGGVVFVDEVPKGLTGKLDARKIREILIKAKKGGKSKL
Outline: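 Direct inhibition of firefly luciferase enzyme (10 nM final, 50 mM Tris Acetate) assessed by luminescence within 5 minutes. Percent activity scaled between DMSO and PTC124 positive control, with concentration-effect curves classified by fit quality and response.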

[2] = S16 Schwann cell PMP22 intronic element beta-lactamase assay (AID 624044; calls by dose curve; further: nearly all actives have a fitted effect of over 15% in size; further: potency means the concentration at half of the fitted maximal effect)
Outline: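 Rat S16 Schwann cells with beta-Lac driven by a PMP22 intronic element, compound-treated 24 h at 37 °C. LiveBLAzer FRET B/G read: 460 nm normalized to potassium clavulanate vs DMSO; 535 nm FRET as viability; concentration-effect curves classified.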

[3] = Cytotoxicity counterscreen for NFkB agonists and antagonists (AID 624476);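 further: cells exposed to compound for 48 hours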; further: potency means the concentration at half of the fitted maximal effect
[4] = qHTS Assay for Identification of Small Molecule Agonists for NFkB Signaling Pathway. (AID 624478);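 further: compounds tested together with TNF alpha at its EC50 of 10 pM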
Outline: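 ME-180 cervical carcinoma, stable NFkB-RE beta-lactamase reporter; 1000 cells/well, overnight attachment; cpd + TNF alpha 10 pM final, 5 h 37 C; LiveBLAzer 2 h RT; FRET 460/530 nm, ex 405 nm.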

[5] = S16 Schwann cell viability assay (CellTiter-Glo assay) (AID 624031);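 further: cellular ATP luminescence as a viability measure; series mostly up to about 58 µM; nearly all actives have a fitted effect of over 70% in size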
Outline: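 Untransfected S16 rat Schwann cells; compound 24 h, 37 °C/5% CO2; CellTiter-Glo ATP luminescence. % activity vs no-cell wells and DMSO controls (0%); concentration-effect curves classed by r2, response magnitude, activity.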

[6] = S16 Schwann cell PMP22 intronic element firefly luciferase assay (AID 624032); further: nearly all actives have a fitted effect of over 30% in size; further: potency means the concentration at half of the fitted maximal effect
Outline: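 Luciferase reporter of PMP22 intronic-element expression in stably transfected S16 rat Schwann cells, read by ONE-Glo luminescence after 24 h compound exposure at 37 C. Activity scaled between DMSO (0%) and positive-control PTC124; concentration-effect curves quality-classified.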

CCCCCCCCCCCCCC[n+]1ccc(C)cc1
Potency [1]: inactive
Potency [2]: 19.9 µM (active)

C#C[C@]1(O)CC[C@H]2[C@@H]3CCC4=CCCC[C@@H]4[C@H]3C(=C)C[C@@]21CC
Potency [1]: inactive
Potency [2]: inactive

CCCCCCCCCCCCCCCCCCOP(=O)([O-])OC1CC[N+](C)(C)CC1
Potency [1]: inactive
Potency [3]: inactive
outcome [4]: inactive

COC(=O)C1=C(C)NC(C)=C(C(=O)OCCCN2CCC(c3ccccc3)(c3ccccc3)CC2)[C@H]1c1cccc([N+](=O)[O-])c1
outcome [4]: inactive

CC(Cc1ccc(O)c(O)c1)C(C)Cc1ccc(O)c(O)c1 (stereo unspecified)
Potency [5]: inactive
Potency [6]: 8.09 µM (active)
Potency [2]: 22.4 µM (active)

CNC1CCN(C(Cc2cccc(-c3ccncc3)c2)C(=O)c2sc3c(F)ccc(F)c3c2Cl)CC1 (stereo unspecified)
outcome [4]: inactive

CCC1(Cc2ccc(N)cc2)CCC(=O)NC1=O (stereo unspecified)
Potency [3]: inactive

CC(NNC(=O)c1ccccc1)c1ccccc1 (stereo unspecified)
Potency [5]: inactive
Potency [2]: inactive

CC(NC(=O)Cc1cc(F)cc(F)c1)C(=O)NC(C(=O)OC(C)(C)C)c1ccccc1 (stereo unspecified)
Potency [3]: inactive
outcome [4]: inactive

COCC(=O)Nc1cc(Sc2ccccc2)ccc1N=C(NC(=O)OC)NC(=O)OC
Potency [1]: inactive
Potency [2]: inactive

IC(I)I
Potency [5]: inactive
Potency [6]: inactive
Potency [2]: inactive

Cc1c2oc3c(C)ccc(C(=O)N[C@@H]4C(=O)NC(C(C)C)C(=O)N5CCC[C@H]5C(=O)N(C)CC(=O)N(C)C(C(C)C)C(=O)O[C@@H]4C)c3nc-2c(C(=O)N[C@@H]2C(=O)NC(C(C)C)C(=O)N3CCC[C@H]3C(=O)N(C)CC(=O)N(C)C(C(C)C)C(=O)O[C@@H]2C)c(N)c1=O (stereo partly specified) (I: T[ξV]P[Sar][ξNMeV] / II: T[ξV]P[Sar][ξNMeV]; ester I:1-I:C, II:1-II:C; linker I:N-II:N via Actinocin(9to1))
Potency [3]: 0.0013 µM (active)
outcome [4]: inactive

CCCCC(CC)COC(=O)CC(C(=O)OCC(CC)CCCC)S(=O)(=O)O (stereo unspecified)
Potency [5]: inactive
Potency [2]: inactive

CCC1(O)CC2CN(CCc3c([nH]c4ccccc34)[C@@](C(=O)OC)(c3cc4c(cc3OC)N(C=O)[C@H]3[C@](O)(C(=O)OC)[C@H](OC(C)=O)[C@]5(CC)C=CCN6CC[C@]43[C@@H]65)C2)C1 (stereo partly specified)
Potency [3]: inactive
outcome [4]: inactive

CCCCC/C=C\C/C=C\CCCCCCCC(=O)O
Potency [1]: inactive
Potency [2]: inactive

CC[C@@H](C(=O)O)C1CC[C@H](C)C([C@@H](C)[C@H](O)[C@H](C)C(=O)[C@H](CC)C2O[C@]3(C=C[C@@H](O)[C@]4(CC[C@@](C)(C5CC[C@](O)(CC)[C@H](C)O5)O4)O3)[C@H](C)C[C@@H]2C)O1 (stereo partly specified)
outcome [4]: inactive
